Source: PubChem (National Center for Advancing Translational Sciences (NCATS))
Hits are enriched below; roughly 21% of the tested compounds scored in any of these assays.
CHX counter-1 – Cycloheximide Counterscreen for Small Molecule Inhibitors of Shiga Toxin | cell reporter, cycloheximide protein synthesis inhibition counterscreen | max response, % | 300,000 compounds, 12% hits; in the data active = max response mostly above about 13%, no sharp cut-off; inactive = mostly below about 14%; note: read at 38.3 µM for the half of the compounds with a filed dose; 0% is about no effect
Pf growth 48h – Primary qHTS for delayed death inhibitors of the malarial parasite plastid, 48 hour incubation. P. falciparum luciferase growth in erythrocytes, 48 h. Potency, µM (titrated, usually from 28.7 µM), inactives show at the highest dose activity change, negative = inhibition, usual class: inhibitors. 310,000 compounds, 5.9% hits. AID 504832, 2011; active = well fitted inhibition curve with a large enough effect; inconclusive = small, poorly fitted or top-dose-only effect, or another doubt; inactive = no such curve, though single readings can be large or run the other way; note: potency is the fitted concentration of half-maximal effect; % is set by controls: 0 for no effect and ±100 for the full control effect
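Erythrocytes infected with P. falciparum carrying an integrated firefly luciferase reporter (2% hematocrit, 0.1% parasitemia final) were exposed to compounds in RPMI 1640 with 0.5% Albumax at 37 C, 5% CO2. Growth inhibition was scored as reduced luminescence.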
NS1 function inh – qHTS Assay for Inhibitors of Influenza NS1 Protein Function | Potency, µM (top dose mostly 46.1 µM), for inactives: at the highest dose activity, positive = more growth | 270,000 compounds, 0.4% hits; note: potency is the fitted concentration of half-maximal effect; actives are rising curves; nearly all actives have a fitted effect of over 50% in size
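Growth recovery, yeast-based: influenza A NS1 expressed in S. cerevisiae causes slow growth, and suppressors are detected by OD600. The parent strain without NS1 is used as positive control.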
SARS PLP yeast – qHTS of Yeast-based Assay for SARS-CoV PLP | AID 485353, 2010 | 330,000 compounds, 0.19% hits | Potency, µM (titrated, usually from 32.9 µM), for the others: at the highest dose activity, positive = growth rescue, most hits filed as activators | S. cerevisiae expressing SARS-CoV PLpro, growth rescue; note: potency is the fitted concentration of half-maximal effect; 0% is about no effect; nearly all actives have a fitted effect of over 55% in size
Pf growth 96h – Primary qHTS for delayed death inhibitors of the malarial parasite plastid, 96 hour incubation; P. falciparum luciferase reporter growth, 96 h; Potency, µM (series often up to 28.7 µM), for inactives: top-dose activity change, negative = inhibition, hits mostly inhibitors; 320,000 compounds, 6.9% hits; AID 504834, 2011; active = well fitted inhibition curve with a large enough effect; inconclusive = small, poorly fitted or top-dose-only effect, or another doubt; inactive = no such curve, though single readings can be large or run the other way; note: potency is the fitted concentration of half-maximal effect; % is set by controls: 0 for no effect and ±100 for the full control effect
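Parasite growth measured via integrated firefly luciferase reporter in P. falciparum. Infected erythrocytes at 2% hematocrit, 0.05% parasitemia final were treated 96 hours at 37 C under 5% CO2, and luminescence was read.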
Shiga inhibitor – A qHTS for Small Molecule Inhibitors of Shiga Toxin | inhibition, % at 38.7 µM | 290,000 compounds, 9.2% hits | Vero cells, Shiga toxin protein synthesis inhibition reporter; in the data active = inhibition mostly above about 28%, no sharp cut-off; inactive = mostly below about 43%; note: 0% is about no effect
CHX counter-2 – Cycloheximide Counterscreen for Small Molecule Inhibitors of Shiga Toxin (Confirmatory) | shares compounds with Shiga inhibitor | Cycloheximide counterscreen, protein synthesis reporter, Shiga toxin assay | Potency, µM (doses to about 38.3 µM), for inactives: at the highest dose activity (activation), actives largely listed as activators | 510 compounds, 3% hits | AID 2318, 2010; note: potency is the fitted concentration of half-maximal effect; 0% is about no effect
The depositor's hits bear a star; ? = inconclusive; / = no result shown; [ ] = remark or other dose. Unless noted, calls come from the whole dose curve.

SMILES	CHX counter-1	Pf growth 48h	NS1 function inh	SARS PLP yeast	Pf growth 96h	Shiga inhibitor	CHX counter-2
C=CCn1c(COc2ccccc2F)nnc1SCC(=O)c1c[nH]c2ccccc12	-1	-24%	14%	9%	?	-2	/
CC(=O)Nc1ccc(Oc2ccc(-c3noc(C)n3)cc2)cc1	12	?	18%	/	-1%	82*	0%
Cc1ccc(NC(=O)CSCC(=O)N(C)CC(=O)Nc2ccccc2C(F)(F)F)cc1	/	-16%	/	-6%	1%	/	/
COC(=O)CCC(=O)Nc1ccccc1C(=O)Nc1ccccc1	-2	-3%	-7%	2%	95%	-5	/
CCCCn1c(N)c(N(CC(C)C)C(=O)c2ccc(Cl)c(S(=O)(=O)N3CCCC3)c2)c(=O)[nH]c1=O	/	?	/	-6%	?	/	/
O=C(NC1CCN(C(=S)Nc2ccccc2)CC1)C1CCCCC1	1	2%	-16%	-1%	?	-7	/
CSc1ccc(/C=C(\C#N)C(=O)NC2CCCCC2C)cc1 (stereo not drawn)	8	?	-33%	-12%	?	27*	3%
CC(C)(C)OC(=O)NCCCC[C@H](NC(=O)c1[nH]cnc1C(=O)N[C@@H](Cc1ccccc1)C(=O)OCc1ccccc1)C(=O)OC(C)(C)C	/	/	/	-8%	/	/	/
CC(C)CN1CCN(C(=O)CCc2nnc(Cc3c[nH]c4ccccc34)o2)[C@@H](C)C1=O	17	-19%	8%	3%	-12%	36*	?
CC(OC(=O)c1ccc2c(=O)n3c(nc2c1)CCC3)C(N)=O (stereo not drawn)	11	20%	/	0%	23%	51*	1%
O=c1[nH]nc(CNc2ccc(C(F)(F)F)cc2)c2ccccc12	15	59%	/	?	158%	29*	?
O=C(O)c1ccc2c(=O)n3c(nc2c1)/C(=C/c1cccc(O)c1)CC3	-4	/	3%	1%	-24%	-5	/
NC(=O)C1CCN(C(=O)C2c3ccccc3C(=O)N3CCc4ccccc4C23)CC1 (stereo not drawn)	1	-2%	4%	-3%	-25%	46*	-5%
CCOc1ccc(S(=O)(=O)N2CC(=O)Nc3ccccc32)cc1	-1	14%	0%	1%	-1%	-5	/
CN1CCc2c(sc3c2C(=O)NC(/C=C/c2ccco2)N3)C1 (stereo not drawn)	/	/	-31%	/	/	/	/
CC(=O)c1ccc(S(=O)(=O)NCCCC(=O)N(C)Cc2ccc3c(c2)OCO3)cc1	/	?	/	-2%	?	/	/
COc1ccc(Cn2nnnc2C(C(C)C)N(Cc2ccco2)Cc2cccs2)cc1 (stereo not drawn)	8	?	13%	-6%	79%	44*	0%
CCCNC(=O)c1ccc(SC)cc1OC	12	11%	-20%	-5%	?	17	/
Cc1cc(C)nc(SCc2nc3ccccc3n2C)n1	13	31%	-16%	0%	?	41*	8%
CC(=O)Nc1ccc(C2(O)COc3ccccc3O2)cc1 (stereo not drawn)	14	13%	1%	6%	?	132*	5%
COc1ccc(N2CCN(C(=O)C(=O)c3c(C)n(C)c4ccccc34)CC2)cc1	7	-16%	/	-1%	-46%	-3	/
CC1CCCN(CCSc2ccc(Cl)cc2)C1 (stereo not drawn)	-1	2%	3%	-7%	-20%	30*	0%
CCOC(=O)C1=C(C)NC(C)=C(C(=O)OCC)C1C(=O)OCC(=O)N(C)C	1	56%	-6%	2%	0%	-6	/
Cc1nnc(NC(=O)CSc2ccc(-c3ccc(Cl)cc3)nn2)s1	12	35%	/	1%	24%	30*	0%
Cc1ccc(O)c(NC(=O)c2cc(C)no2)c1	1	24%	-1%	-2%	55%	38*	6%
Cc1cc[n+](CCc2ccccc2)cc1C	-4	7%[0.00184 µM]	3%	2%	-9%	-3	/
CC(=O)N[C@@H](Cc1c[nH]c2ccccc12)C(=O)OCC(=O)Nc1ccc(Cl)c(S(=O)(=O)N(C)C)c1	9	-13%	/	-1%	?	43*	4%
CCN1CCN(S(=O)(=O)c2ccc(Oc3ccccc3OC)cc2)CC1	-3	-3%[5.75 µM]	/	-1%	?	-6	/
